# Measurements from the supplement of paper PMC10849652.
# Targets with a hit are over-represented here; the source holds about 7,900 in all. About 0.6% of all pairs of compound and target were hits. Values without a mark were called inactive.
# Legend:
# Test in all cases: log2 fold change, soluble protein after heating vs DMSO (PISA); higher = thermal stabilisation; K562 cells, 10 uM, 30 min; active = over 0.2 and 3.5 SD of the protein, either way, in both replicates (recomputed)
# [1] = compound: CC1=C(C=C(C=C1)NC(=O)C2=CC(=CC=C2)C(C)(C)C#N)NC3=CC4=C(C=C3)N=CN(C4=O)C
# Summary of the method: (§1)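 K562 cells at 2×10^6 cells/mL were given 10 μM compound for 30 min. Aliquots then went through 3 min of heating across 48°C-58°C, were pooled, and were extracted in PBS with 0.5% NP-40 at 4°C, and the supernatant after 21,000xg for 90 min was quantified by TMTpro 16plex LC-MS/MS with channel sums equalised. Thermal stability relative to control samples, from duplicates, is given as log2 fold change.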
# [2] = compound: CC1=C(C=C(C=C1)NC(=O)C2=CC(=CC=C2)N(C)C)NC(=O)C3=CC=C(C=C3)O
# Summary of the method: as §1
# [3] = compound: CC1=CC=C(C=C1)SC2=C3C=C(SC3=CN=C2)C(=O)N
# Summary of the method: as §1
# [4] = compound: CC1=NC(=CC=C1)C2=C(N=C(N2)C(C)(C)C)C3=CC4=NC=CN=C4C=C3
# Summary of the method: as §1
# Nexturastat A = compound: CCCCN(Cc1ccc(C(=O)NO)cc1)C(=O)Nc1ccccc1 [Nexturastat A]
# Summary of the method: as §1
# vemurafenib = compound: CCCS(=O)(=O)Nc1ccc(F)c(C(=O)c2c[nH]c3ncc(-c4ccc(Cl)cc4)cc23)c1F [vemurafenib]
# Summary of the method: as §1
# [5] = compound: CCCS(=O)(=O)Nc1ccc(F)c(C(=O)c2c[nH]c3ncc(Cl)cc23)c1F
# Summary of the method: as §1
# [6] = compound: CCCc1cc(C)[nH]c(=O)c1CNC(=O)c1cc(-c2ccnc(N3CCN(C)CC3)c2)cc2c1cnn2C(C)C
# Summary of the method: as §1
# givinostat = compound: CCN(CC)Cc1ccc2cc(COC(=O)Nc3ccc(C(=O)NO)cc3)ccc2c1 [givinostat]
# Summary of the method: as §1
# barasertib = compound: CCN(CCCOc1ccc2c(Nc3cc(CC(=O)Nc4cccc(F)c4)[nH]n3)ncnc2c1)CCOP(=O)(O)O [barasertib]
# Summary of the method: as §1
# [7] = compound: CC[C@@H]1C(=O)N(C)c2cnc(Nc3ccc(C(=O)NC4CCN(C)CC4)cc3OC)nc2N1C1CCCC1
# Summary of the method: as §1
# volasertib = compound: CC[C@@H]1C(=O)N(C)c2cnc(Nc3ccc(C(=O)N[C@H]4CC[C@H](N5CCN(CC6CC6)CC5)CC4)cc3OC)nc2N1C(C)C [volasertib]
# Summary of the method: as §1
# [8] = compound: CC[C@H](C)N1C=C(C2=C(C=C(C=C21)C3=CN=C(C=C3)N4CCNCC4)C(=O)NCC5=C(C=C(NC5=O)C)C)C
# Summary of the method: as §1
# epoxomicin = compound: CC[C@H](C)[C@@H](C(=O)N[C@@H]([C@@H](C)O)C(=O)N[C@@H](CC(C)C)C(=O)[C@]1(CO1)C)NC(=O)[C@H]([C@@H](C)CC)N(C)C(=O)C [epoxomicin]
# Summary of the method: as §1
# [9] = compound: CCn1c(C(=O)N(C2CC2)C2CC2)cc2c3c(ncn3C)c(Nc3cc(C)n(C)n3)nc21
# Summary of the method: as §1
# [10] = compound: CCn1cc(-c2ccnc3[nH]c(-c4cccc(CN(C)C)c4)cc23)c(-c2ccc(NC(=O)N(C)C)cc2)n1
# Summary of the method: as §1
# [11] = compound: CN(C)CC(=O)Nc1ccc2[nH]c(=O)c3ccccc3c2c1
# Summary of the method: as §1
# rosiglitazone = compound: CN(CCOC1=CC=C(C=C1)C[C@H]2C(=O)NC(=O)S2)C3=CC=CC=N3 (racemic) [rosiglitazone]
# Summary of the method: as §1
# [12] = compound: CN1C2=C(C3=C1C(=O)N(N=C3)CC4=CC(=CC=C4)N)SC(=C2)S(=O)C
# Summary of the method: as §1
# [13] = compound: CN1CCC(CNc2ccc3ncc(-c4cccc(OC(F)(F)F)c4)n3n2)CC1
# Summary of the method: as §1
# UniProt P51665, sequence (P51665 whole entry, looked up): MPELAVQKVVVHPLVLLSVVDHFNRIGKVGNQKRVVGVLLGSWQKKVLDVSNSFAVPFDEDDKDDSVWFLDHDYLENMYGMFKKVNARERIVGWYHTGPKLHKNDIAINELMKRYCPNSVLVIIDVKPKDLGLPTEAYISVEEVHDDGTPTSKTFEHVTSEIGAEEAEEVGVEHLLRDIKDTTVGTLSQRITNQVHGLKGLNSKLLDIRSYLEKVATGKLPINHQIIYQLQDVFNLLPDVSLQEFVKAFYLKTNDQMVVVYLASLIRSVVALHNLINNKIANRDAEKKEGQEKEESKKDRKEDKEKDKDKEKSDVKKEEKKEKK
# UniProt O43242, sequence (O43242 whole entry, looked up): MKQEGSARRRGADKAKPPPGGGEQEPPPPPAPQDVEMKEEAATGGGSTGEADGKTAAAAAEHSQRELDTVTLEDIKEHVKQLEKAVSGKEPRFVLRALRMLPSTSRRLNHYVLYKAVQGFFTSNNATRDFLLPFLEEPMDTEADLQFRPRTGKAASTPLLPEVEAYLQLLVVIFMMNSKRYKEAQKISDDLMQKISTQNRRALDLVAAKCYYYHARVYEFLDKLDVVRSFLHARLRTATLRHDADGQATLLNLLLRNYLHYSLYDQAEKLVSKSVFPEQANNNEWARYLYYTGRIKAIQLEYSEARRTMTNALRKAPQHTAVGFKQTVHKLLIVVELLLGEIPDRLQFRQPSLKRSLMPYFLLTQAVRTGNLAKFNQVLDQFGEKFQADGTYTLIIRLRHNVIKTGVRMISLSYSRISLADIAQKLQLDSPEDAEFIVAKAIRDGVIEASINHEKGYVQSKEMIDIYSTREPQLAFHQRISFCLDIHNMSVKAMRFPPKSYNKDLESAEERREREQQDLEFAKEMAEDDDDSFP
# UniProt Q8IWE5, sequence (Q8IWE5 whole entry, looked up): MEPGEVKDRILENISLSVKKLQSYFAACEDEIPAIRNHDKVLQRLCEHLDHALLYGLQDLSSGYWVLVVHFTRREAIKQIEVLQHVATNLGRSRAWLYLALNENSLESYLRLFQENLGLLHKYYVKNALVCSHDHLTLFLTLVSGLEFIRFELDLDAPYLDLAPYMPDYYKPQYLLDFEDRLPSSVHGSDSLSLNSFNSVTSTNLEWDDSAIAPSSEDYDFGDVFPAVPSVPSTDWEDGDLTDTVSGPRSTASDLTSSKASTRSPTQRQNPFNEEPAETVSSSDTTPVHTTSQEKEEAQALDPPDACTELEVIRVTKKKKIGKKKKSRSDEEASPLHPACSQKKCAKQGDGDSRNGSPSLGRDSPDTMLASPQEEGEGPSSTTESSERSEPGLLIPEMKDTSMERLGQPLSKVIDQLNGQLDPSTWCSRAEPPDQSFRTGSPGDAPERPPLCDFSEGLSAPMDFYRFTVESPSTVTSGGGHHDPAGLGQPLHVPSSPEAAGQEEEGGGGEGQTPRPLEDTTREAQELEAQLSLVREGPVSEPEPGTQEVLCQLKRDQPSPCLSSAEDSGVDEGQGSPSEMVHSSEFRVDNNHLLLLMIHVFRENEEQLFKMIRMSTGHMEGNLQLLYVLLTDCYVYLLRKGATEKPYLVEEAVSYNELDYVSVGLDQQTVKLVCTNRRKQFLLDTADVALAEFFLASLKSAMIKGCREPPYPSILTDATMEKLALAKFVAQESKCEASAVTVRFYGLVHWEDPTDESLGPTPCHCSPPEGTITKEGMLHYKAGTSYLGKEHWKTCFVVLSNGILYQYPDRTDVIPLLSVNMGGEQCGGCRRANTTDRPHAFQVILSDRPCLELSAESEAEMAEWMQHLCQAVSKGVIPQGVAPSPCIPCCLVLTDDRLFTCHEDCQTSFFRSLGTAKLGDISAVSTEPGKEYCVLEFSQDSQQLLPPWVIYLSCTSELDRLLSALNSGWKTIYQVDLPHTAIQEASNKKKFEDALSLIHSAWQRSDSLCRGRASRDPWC
# UniProt Q13362, sequence (Q13362 whole entry, looked up): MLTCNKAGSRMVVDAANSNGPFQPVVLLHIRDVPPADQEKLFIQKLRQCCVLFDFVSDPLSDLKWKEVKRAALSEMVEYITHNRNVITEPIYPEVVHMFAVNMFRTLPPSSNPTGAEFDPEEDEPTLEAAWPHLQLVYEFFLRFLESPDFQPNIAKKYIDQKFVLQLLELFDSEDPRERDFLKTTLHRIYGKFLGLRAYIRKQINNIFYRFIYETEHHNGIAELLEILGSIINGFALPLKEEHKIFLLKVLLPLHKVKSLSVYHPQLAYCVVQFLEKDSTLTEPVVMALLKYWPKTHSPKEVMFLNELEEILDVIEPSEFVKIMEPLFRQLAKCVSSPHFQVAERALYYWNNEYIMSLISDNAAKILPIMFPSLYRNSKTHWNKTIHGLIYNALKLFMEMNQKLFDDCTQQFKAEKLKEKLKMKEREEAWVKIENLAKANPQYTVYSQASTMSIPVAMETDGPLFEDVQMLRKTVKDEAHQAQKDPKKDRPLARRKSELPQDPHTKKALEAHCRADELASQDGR
# UniProt Q15172, sequence (Q15172 whole entry, looked up): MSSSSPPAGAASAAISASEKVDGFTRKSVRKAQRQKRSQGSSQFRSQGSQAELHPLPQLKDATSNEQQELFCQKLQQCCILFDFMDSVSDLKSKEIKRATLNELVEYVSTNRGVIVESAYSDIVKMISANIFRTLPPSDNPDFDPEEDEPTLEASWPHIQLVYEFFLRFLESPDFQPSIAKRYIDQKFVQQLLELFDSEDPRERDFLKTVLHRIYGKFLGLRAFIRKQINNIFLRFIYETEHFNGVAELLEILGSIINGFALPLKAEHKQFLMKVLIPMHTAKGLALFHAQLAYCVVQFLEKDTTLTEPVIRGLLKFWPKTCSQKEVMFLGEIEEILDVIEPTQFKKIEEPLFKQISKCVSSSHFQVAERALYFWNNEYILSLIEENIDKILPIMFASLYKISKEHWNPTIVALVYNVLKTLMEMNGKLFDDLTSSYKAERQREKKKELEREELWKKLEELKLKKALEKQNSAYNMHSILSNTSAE
# UniProt Q8IV08, sequence (Q8IV08 whole entry, looked up): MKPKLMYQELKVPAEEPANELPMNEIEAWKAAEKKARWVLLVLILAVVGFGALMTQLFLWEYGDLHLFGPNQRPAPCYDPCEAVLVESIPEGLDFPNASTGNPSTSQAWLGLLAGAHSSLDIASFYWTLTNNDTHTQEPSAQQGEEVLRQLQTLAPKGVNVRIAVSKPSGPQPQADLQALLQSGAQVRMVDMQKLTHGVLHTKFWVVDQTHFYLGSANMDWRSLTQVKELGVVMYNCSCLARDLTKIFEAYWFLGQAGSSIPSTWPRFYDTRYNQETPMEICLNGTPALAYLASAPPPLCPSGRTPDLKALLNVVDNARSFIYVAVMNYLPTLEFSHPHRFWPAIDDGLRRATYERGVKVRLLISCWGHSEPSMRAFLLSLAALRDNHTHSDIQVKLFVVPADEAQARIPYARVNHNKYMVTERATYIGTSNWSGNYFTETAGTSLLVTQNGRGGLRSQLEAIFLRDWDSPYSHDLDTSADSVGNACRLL
# UniProt O00625, sequence (O00625 whole entry, looked up): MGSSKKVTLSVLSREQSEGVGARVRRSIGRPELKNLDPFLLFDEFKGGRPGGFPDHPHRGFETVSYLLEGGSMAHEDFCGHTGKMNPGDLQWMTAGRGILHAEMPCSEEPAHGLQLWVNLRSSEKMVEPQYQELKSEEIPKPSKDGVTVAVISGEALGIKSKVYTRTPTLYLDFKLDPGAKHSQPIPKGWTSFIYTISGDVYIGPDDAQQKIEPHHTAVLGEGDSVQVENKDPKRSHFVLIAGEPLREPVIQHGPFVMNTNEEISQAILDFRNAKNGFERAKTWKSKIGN
# UniProt P29590, sequence (P29590 whole entry, looked up): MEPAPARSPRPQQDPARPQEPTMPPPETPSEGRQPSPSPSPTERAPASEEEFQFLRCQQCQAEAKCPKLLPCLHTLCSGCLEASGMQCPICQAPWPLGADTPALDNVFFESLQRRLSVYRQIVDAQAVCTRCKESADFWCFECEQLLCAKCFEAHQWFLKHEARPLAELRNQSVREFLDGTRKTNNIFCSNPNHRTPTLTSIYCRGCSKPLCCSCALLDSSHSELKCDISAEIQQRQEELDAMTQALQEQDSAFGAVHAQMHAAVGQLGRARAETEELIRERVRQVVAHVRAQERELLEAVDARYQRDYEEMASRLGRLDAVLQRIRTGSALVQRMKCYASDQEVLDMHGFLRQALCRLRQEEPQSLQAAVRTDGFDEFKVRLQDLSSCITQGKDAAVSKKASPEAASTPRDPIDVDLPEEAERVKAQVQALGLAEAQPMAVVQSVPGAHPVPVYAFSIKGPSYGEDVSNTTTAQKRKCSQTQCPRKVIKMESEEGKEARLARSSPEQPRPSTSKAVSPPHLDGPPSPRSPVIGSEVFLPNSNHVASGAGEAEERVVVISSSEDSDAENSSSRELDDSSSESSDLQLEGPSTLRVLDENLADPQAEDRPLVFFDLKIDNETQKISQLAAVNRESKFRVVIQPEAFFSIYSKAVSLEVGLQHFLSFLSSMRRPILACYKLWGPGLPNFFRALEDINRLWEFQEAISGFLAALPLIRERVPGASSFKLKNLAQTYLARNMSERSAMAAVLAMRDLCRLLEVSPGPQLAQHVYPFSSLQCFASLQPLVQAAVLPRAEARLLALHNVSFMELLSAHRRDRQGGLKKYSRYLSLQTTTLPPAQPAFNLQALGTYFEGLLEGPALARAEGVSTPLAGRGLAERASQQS
# UniProt Q9UBV8, sequence (Q9UBV8 whole entry, looked up): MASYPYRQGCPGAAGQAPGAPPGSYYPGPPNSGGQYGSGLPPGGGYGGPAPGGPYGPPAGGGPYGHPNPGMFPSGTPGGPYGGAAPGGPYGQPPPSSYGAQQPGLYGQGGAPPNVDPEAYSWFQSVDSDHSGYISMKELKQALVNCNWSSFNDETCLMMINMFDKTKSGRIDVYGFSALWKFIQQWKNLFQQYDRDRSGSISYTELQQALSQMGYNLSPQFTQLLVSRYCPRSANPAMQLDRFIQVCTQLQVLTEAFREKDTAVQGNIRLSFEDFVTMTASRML
Target,log2 fold change [1],log2 fold change [2],log2 fold change [3],log2 fold change [4],log2 fold change (Nexturastat A),log2 fold change (vemurafenib),log2 fold change [5],log2 fold change [6],log2 fold change (givinostat),log2 fold change (barasertib),log2 fold change [7],log2 fold change (volasertib),log2 fold change [8],log2 fold change (epoxomicin),log2 fold change [9],log2 fold change [10],log2 fold change [11],log2 fold change (rosiglitazone),log2 fold change [12],log2 fold change [13]
PML (UniProt P29590),-0.024,-0.001,-0.009,-0.02,-0.002,-0.044,0.018,-0.007,-0.014,0.01,-0.051,-0.136,0.027,-0.021,-0.001,-0.024,-0.049,0.026,0.015,-0.045
PSMD8 (UniProt P48556),0.044,0.047,-0.056,-0.045,0.128,-0.082,-0.073,0.022,-0.04,-0.034,0.054,0.25,-0.01,-0.286 (active),0.022,0.039,-0.037,-0.048,0.035,0.016
PRKCQ (UniProt Q04759),0.013,-0.043,0.073,-0.004,-0.055,0.015,0.065,-0.065,0.052,0.03,-0.11,-0.17,0.031,0.001,-0.028,-0.047,0.021,0.049,-0.014,-0.496 (active)
PLD3 (UniProt Q8IV08),0.002,0.012,0.034,0.018,-0.081,-0.007,0.019,-0.028,-0.072,-0.013,-0.369 (active),-0.437 (active),-0.038,0.041,0.052,0.035,0.014,-0.007,-0.027,-0.488 (active)
PSMD3 (UniProt O43242),0.023,0.022,-0.052,-0.024,0.065,-0.06,-0.032,0.034,-0.028,-0.066,0.039,0.133,0,-0.337 (active),0.01,0.02,-0.01,-0.01,0.027,0.067
PPIL2 (UniProt Q13356),0.005,-0.084,0.04,0.023,-0.059,0.113,0.123,0.016,0.123,0.073,-0.196,-0.599 (active),0.159,0.142,-0.098,-0.031,0.08,0.043,-0.019,-0.022
PLEKHM2 (UniProt Q8IWE5),0.064,0.035,0.052,-0.011,-0.028,0.075,0.124,0.038,0.177,0.076,-0.127,-0.177,0.009,0.037,-0.051,-0.175,0.003,0.034,-0.04,-0.357 (active)
PIGT (UniProt Q969N2),-0.001,-0.005,0.02,-0.016,0.031,-0.008,0.009,0.027,-0.033,0.004,0.02,-0.118,0.035,-0.011,0.019,-0.046,0.013,0.014,0.015,0.081
PPP2R5A (UniProt Q15172),-0.014,-0.039,0.032,0.051,-0.017,0.061,0.146,-0.003,0.026,0.002,-0.099,-0.295 (active),0.097,0.067,0.012,-0.046,0.072,0.112,-0.049,-0.305 (active)
PEF1 (UniProt Q9UBV8),-0.011,-0.075,0.027,0.013,0.032,0.008,0.073,-0.045,0.022,0.122,-0.144,-0.329 (active),0.035,0.101,0.045,0.002,-0.061,-0.022,-0.005,0.048
PPP2R5C isoform 5 (UniProt Q13362),0.001,-0.045,0.012,0.052,-0.171,0.066,0.038,0.032,0.059,0.018,-0.12,-0.429 (active),0.019,0.06,-0.086,-0.009,-0.023,0.021,-0.027,-0.203
PSMD7 (UniProt P51665),-0.011,-0.005,-0.047,-0.038,0.145,-0.073,-0.029,0.045,-0.03,-0.05,0.027,0.205,0,-0.236,0.01,0.027,-0.019,-0.047,0.083,0.06
PRKACB isoform 2 (UniProt P22694),-0.014,0.015,0.011,0.077,0.059,-0.007,0.031,-0.129,-0.024,0.036,-0.025,-0.031,0.004,-0.033,0.008,-0.009,-0.048,0.025,-0.042,-0.022
PRMT3 (UniProt O60678),0.016,-0.025,0.044,0.076,-0.026,0.056,0.055,0,-0.013,0.035,-0.126,-0.411 (active),0.039,0.033,0.005,-0.093,0.039,0.077,-0.008,-0.953 (active)
PLA2G15 (UniProt Q8NCC3),0.04,-0.013,0.005,-0.026,0.089,0.044,0.001,-0.063,0.019,0.024,-0.084,-0.166,0.026,0.01,-0.017,0.005,0.006,0.027,0.043,-0.076
PIR (UniProt O00625),-0.063,0.325 (active),0.002,-0.035,-0.053,0.03,0.122,0.085,-0.146,0.007,-0.041,-0.069,-0.028,0.034,0.097,-0.006,0.031,0.02,-0.06,-0.052
